AID inhibitor = inhibitors of human activation induced cytidine deaminase | AID deamination FRET fluorescence, UDG-coupled, 4 h | Potency, µM (highest dose often 115 µM), hits mostly inhibitors | actives 0.32% (n = 91,000) | AID 1347428; note: nearly all actives have a fitted effect of over 25% in size
Target sequence (Q9GZX7 whole entry, looked up): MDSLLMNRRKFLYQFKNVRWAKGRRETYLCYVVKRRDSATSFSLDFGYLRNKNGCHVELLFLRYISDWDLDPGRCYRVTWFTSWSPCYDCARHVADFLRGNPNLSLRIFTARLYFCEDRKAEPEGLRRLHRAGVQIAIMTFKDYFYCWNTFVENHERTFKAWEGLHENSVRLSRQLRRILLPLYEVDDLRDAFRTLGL
UDG counter = blocks uracil-DNA glycosylase in AID counter-screen. actives 0.14% (n = 91,000). FRET deamination/UDG coupled assay, UDG read, 4 h. Potency, µM (highest dose often 115 µM), most hits filed as inhibitors; note: nearly all actives have a fitted effect of over 65% in size
Hits are given with their value; 0 = inactive; ? = inconclusive; ! = not confirmed by another sample. Only some compounds are listed: those with a hit (about 0.47% of all), similar ones and a draw of the others. Calls come from the whole dose curve; as a rule, active = well fitted curve in the direction sought with a large enough effect; inconclusive = small, poorly fitted or top-dose-only effect, or another doubt; inactive = no such curve, though single readings can be large; an effect the other way counts as inactive or inconclusive.

SMILES	AID inhibitor	UDG counter
CCOCCCn1c(=N)c(S(=O)(=O)c2ccccc2)cc2c(=O)n3cc(C)ccc3nc21	0	0
Cc1ccc2nc(Cl)c3cc(C(=O)N4CCCCC4C)sc3c2c1 (centres undefined)	?	0
Cc1nnc(SCc2nc(-c3ccc(Cl)cc3)no2)n1-c1ccc(F)cc1	?	79µM
CS(=O)(=O)Cc1ccc(CNCc2ccccc2Cl)cc1	0	16µM
O=S1(=O)c2ccccc2N(Cc2ccc(Cl)cc2)c2ccccc21	79µM	0
CCCCSCCCNC(=O)C1CCN(Cc2nc(-c3ccc(CC)cc3)oc2C)CC1	?	89µM
Cc1ccc(-c2noc(CSc3nnc(C)n3-c3ccc(C)cc3)n2)cc1	?	0
COc1ccc(OC)c(NC(=O)NC(C)C(=O)N2CCc3ccccc32)c1 (centres undefined)	0	0
COCCSc1nnc(-c2ccc(Cl)cc2)n1-c1ccc(OC)cc1	0	0
O=S1(=O)c2ccccc2N(Cc2ccc(F)cc2)c2ccccc21	?	0
CCOc1ccc(S(=O)(=O)Nc2nc3ccccc3nc2Nc2ccc(OC)cc2)cc1	?	0
COc1cc(C2CC(=O)Nc3n[nH]c(Nc4ccccc4)c32)cc(OC)c1OC (centres undefined)	0	0
Cc1cc(C)c2c(c1)C(=O)/C(=C\c1ccccc1)CC2	0	0
Cc1oc(-c2ccccc2Cl)nc1CS(=O)(=O)CC(=O)NC(C)CCc1ccccc1 (centres undefined)	20µM	0
COc1cccc(N2CCN(C(=O)CCS(=O)(=O)c3ccc4c(c3)CC(=O)N4C)CC2)c1	0	?
Cc1ccc(-c2noc(CSc3nnc(C)n3-c3ccc(F)cc3)n2)cc1	0	?
CCC(=O)Oc1c(Sc2ccc(Cl)cc2)c(C)nn1C(C)(C)C	0	79µM
Cc1ccc(-c2nnc(Nc3ccc(Cl)c(Cl)c3)c3ccccc23)cc1S(=O)(=O)N(C)C	0	0
O=C1c2ccccc2-c2onc3c(N4CCN(C5CCCCC5)CC4)cc(NCCO)c1c23	0	0
COc1ccc2c(c1)CCc1sc(NC(=O)c3cccc(Br)c3)nc1-2	0	0
Oc1ccc(NCc2ccccc2OCc2ccccc2)cc1	32µM	79µM
O=C(C1=C(c2ccccc2)SCCO1)N(Cc1cccc2ccccc12)C1CCS(=O)(=O)C1 (centres undefined)	0	0
COc1ccc(CNC(=O)CSCc2cnn(-c3ccccc3)c2-n2cccc2)cc1OC	0	0
COc1ccc2c(c1)c1c(c(=O)n(CCc3ccccc3)c(=O)n1Cc1cccc(F)c1)n2C	0	0
CCOc1cccc2c(C)nc(Nc3nc(C)c(CC)c(=O)[nH]3)nc12	50.1µM	0
SMILES	AID inhibitor	UDG counter
Cn1c(NCc2ccccc2)nc2c1c(=O)n(Cc1ccccc1F)c(=O)n2C	0	0
COc1ccc(S(=O)(=O)N(CC(=O)Nc2cccc(C(F)(F)F)c2)c2ccc(C)cc2)cc1	25µM	0
O=C(NCC(F)(F)F)c1ccccc1Oc1ccccc1	0	0
CN1C(=O)Cc2cc(S(=O)(=O)CCC(=O)N3CCN(c4ccc(Cl)cc4)CC3)ccc21	0	89µM
CCC(Sc1nc2c(sc3ccccc32)c(=O)n1CCc1ccc(OC)c(OC)c1)C(=O)N(CC)CC (centres undefined)	32µM	0
COc1ccc2nc(Nc3nc(C)c(CCC(C)C)c(=O)[nH]3)nc(C)c2c1	0	0
COc1ccc(C2=NC(c3ccncc3)=Nc3ccc(OC)cc3N2)cc1	0	0
CC1(C)CC(=O)C2=C(C1)OC(N)=C(C#N)C2c1ccncc1 (centres undefined)	0	0
O=C(C1CC1)N(Cc1ccc2c(c1)CN(S(=O)(=O)c1ccccc1F)CCO2)c1ccccc1	?	0
Cc1ccc(-n2nc3c(=O)n(CC(=O)NC(C)C)nc(C)c3c2C)cc1	0	0
COc1cccc(-c2nn(C)c3sc(C(=O)NCc4ccc(C)cc4)cc23)c1	?	89µM
Cc1ccc2nc(Cl)c3cc(C(=O)N4CCCC(C)C4)sc3c2c1 (centres undefined)	40µM	0
COc1ccc(-c2noc(CSc3nnc(-c4ccncc4)n3-c3ccc(OC)cc3)n2)cc1	?	79µM
COc1ccc(Nc2nc3ccccc3nc2NS(=O)(=O)c2ccc(NC(C)=O)cc2)cc1OC	0	0
COc1ccc2c(c1)Cc1sc(NC(=O)c3cccc(F)c3)nc1-2	?	0
Cc1cc(C)cc(NC(=O)COCc2cc(-c3ccc4c(c3)OCO4)on2)c1	?	79µM
CCOc1cccc(CC(=O)NCc2ccc3c(c2)CCN3C(=O)c2ccc(F)cc2)c1OCC	0	0
C/C(=N/NC(=S)NC1CCCCC1)c1ccc(C)cc1	0	0
CC(=O)N1CCN(C(C(=O)O)c2cn(CC(=O)O)c3cc(Cl)ccc23)CC1 (centres undefined)	0	0
CCc1ccc(C(=O)NCC(C)C)o1	0	0
COc1ccc(C2CC(=O)Nc3nc(N)sc32)cc1OCc1ccccc1Cl (centres undefined)	40µM	0
Cc1ccccc1OCC(=O)Nc1ccccc1C(=O)OCc1cc(=O)n2c(C)csc2n1	0	0

Compound activity as filed in PubChem BioAssay.
